Sampled rows, rich in hits. Any-hit rate of the full collection: about 3%.
SENP8 block-1: blocks human SENP8 cleavage of Nedd8 substrate; recombinant SENP8, Nedd8 substrate fluorescence; inhibition, % at 20 µM; 360,000 tested, 0.64% active; in the data active = inhibition mostly above about 40%, no sharp cut-off; inactive = mostly below about 27%
Target sequence (Q96LD8 whole entry, looked up): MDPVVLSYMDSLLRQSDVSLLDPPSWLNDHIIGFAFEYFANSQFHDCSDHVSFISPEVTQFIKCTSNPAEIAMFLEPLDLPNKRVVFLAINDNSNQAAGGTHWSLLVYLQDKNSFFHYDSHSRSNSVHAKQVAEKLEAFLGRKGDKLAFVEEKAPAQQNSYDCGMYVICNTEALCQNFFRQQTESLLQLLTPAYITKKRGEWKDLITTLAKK
SENP8 block-2: blocks the human protease SENP8; Q96LD8; purified SENP8, Z-RLRGG-aminoluciferin cleavage, luminescence; inhibition, % at 10 µM; 330,000 tested, 1.2% active; in the data active = inhibition above about 50%
SENP6 block: blocks the human protease SENP6 | Q9GZR1 | Recombinant SENP6 catalytic domain, aminoluciferin luminescence | inhibition, % at 10 µM | 330,000 tested, 1.8% active;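 active = inhibition above about 50% at the single tested dose, limit read from the data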;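 also: plate controls were DMSO wells with enzyme for no effect and DMSO wells lacking enzyme for full effect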
Target sequence (Q9GZR1 628-1112 limits assumed): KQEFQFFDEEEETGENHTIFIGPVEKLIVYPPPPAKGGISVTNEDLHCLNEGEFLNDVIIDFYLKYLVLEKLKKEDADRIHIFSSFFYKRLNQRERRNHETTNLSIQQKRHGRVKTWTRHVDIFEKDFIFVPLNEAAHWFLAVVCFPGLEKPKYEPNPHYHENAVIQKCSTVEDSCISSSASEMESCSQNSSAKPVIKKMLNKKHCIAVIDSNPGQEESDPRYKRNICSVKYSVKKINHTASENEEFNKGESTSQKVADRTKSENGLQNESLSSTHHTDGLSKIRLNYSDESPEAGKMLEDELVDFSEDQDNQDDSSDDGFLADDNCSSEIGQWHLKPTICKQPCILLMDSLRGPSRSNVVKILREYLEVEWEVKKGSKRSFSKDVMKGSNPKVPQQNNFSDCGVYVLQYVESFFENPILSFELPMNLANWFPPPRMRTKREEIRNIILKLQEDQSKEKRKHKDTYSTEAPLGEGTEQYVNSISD
SENP7 inh: inhibitors of human SENP7 protease. AID 434973. inhibition, % at 5 µM. Q9BQF6. 330,000 tested, 1.5% active. recombinant SENP7, Z-RLRGG-aminoluciferin luminescence, 40 min;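 active = inhibition above about 50% at the single test dose, limit read from the data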;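 also: plate controls were DMSO with enzyme for no effect and no enzyme buffer wells for full effect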
C8 TRAIL sens: caspase-8 TRAIL sensitization; AID 624354; NB7+C8 cells + TRAIL, ATPlite viability luminescence; 360,000 tested, 1% active; inhibition (viability loss, TRAIL sensitization), % at 10 µM;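 active = compounds causing at least 50% loss of cell viability in the single-dose screen, relative to plate controls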
PPC-1+TRAIL kill: compounds killing PPC-1 cancer cells with TRAIL present (potentiator screen, no TRAIL-free arm). AID 1443. PPC-1 cells + TRAIL, ATPLite viability luminescence. 220,000 tested, 0.41% active. cell killing (% activity), % at 4 µM or 5 µM;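 active = cell killing above 50% in the first pass at 4 µM, then a duplicate retest at 5 µM averaging 50% or more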;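 also: plate controls were cells with TRAIL plus DMSO for no effect and medium-only wells lacking cells for full effect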
SENP8 conf: confirmation of human SENP8 protease inhibitors. 6,200 tested, 40% active. AID 488912. inhibition, % at 12.5 µM. Recombinant SENP8, Z-RLRGG-aminoluciferin luminescence, 60 min. shares compounds with SENP7 inh;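 active = mean inhibition across replicates above about 50%, limit read from the data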
SENP6 conf: confirmation of human SENP6 protease inhibitors. shares compounds with SENP7 inh. recombinant SENP6, Z-RLRGG-aminoluciferin luminescence. inhibition, % at 12.5 µM. 6,200 tested, 58% active. AID 488915
SENP7 conf: human SENP7 inhibition, confirmed | shares compounds with SENP7 inh | recombinant SENP7, Z-RLRGG-aminoluciferin luminescence, 40 min | inhibition, % at 12.5 µM | 6,200 tested, 69% active
Casp3 SENP sel: selectivity test for SENP inhibitors: human caspase-3 inhibition; 6,200 tested, 60% active; AID 488918; shares compounds with SENP7 inh; inhibition, % at 12.5 µM; purified caspase-3, Z-DEVD-aminoluciferin luminescence, 60 min;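 active = mean inhibition above about 50%, limit read from the data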;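 also: plate controls were enzyme with DMSO for no effect and wells without caspase-3 for full effect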
Luc interf: counter-screen for SENP inhibitors: luminescence interference; shares compounds with SENP7 inh; inhibition, % at 12.5 µM; Pre-incubated SENP8/Z-RLRGG-aminoluciferin, luciferase luminescence interference; 6,200 tested, 39% active;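 active = mean inhibition above about 50% when retested at one dose, limit read from the data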;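 also: plate controls were DMSO wells with completed reaction for no effect and substrate without enzyme for full effect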
* = called active by the depositor; · = no result shown.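 The calls were made as follows, unless noted: active = mean inhibition above about 50% in the one-dose retest (limit read from the data); inactive = the rest.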

SMILES | SENP8 block-1 | SENP8 block-2 | SENP6 block | SENP7 inh | C8 TRAIL sens | PPC-1+TRAIL kill | SENP8 conf | SENP6 conf | SENP7 conf | Casp3 SENP sel | Luc interf
Cc1ccc(-n2c(C)cc(C(=O)CSc3nnnn3C)c2C)cc1 | 7 | 60* | 29 | 69* | 16 | -7 | 80* | 78* | 95* | 79* | 76*
Cc1oc2ccc(OCc3ccc(F)cc3Cl)cc2c1C(=O)O | 6 | 20 | 24 | 10 | -9 | 14 | · | · | · | · | ·
CN(C)c1cccc(C(=O)Nc2nc3ccccc3[nH]2)c1 | -193 | 37 | 33 | 65* | 83* | · | 41 | 44 | 81* | 73* | 43
COc1cccc(C(=O)Oc2ccc3ccc(O)cc3c2)c1 | · | 38 | 69* | 38 | · | · | 46 | 64* | 80* | 17 | 13
CCOC(=O)c1cc2ccc(OC(=O)c3ccco3)cc2oc1=O | -308 | 36 | 56* | 63* | 1 | 24 | 55* | 61* | 87* | 89* | 56*
O=C(COC(=O)c1ccc([N+](=O)[O-])s1)Nc1ccccc1 | 33 | 53* | 64* | 36 | -10 | 10 | 82* | 88* | 50 | 20 | -6
Cc1cc(C)cc(NC(=S)Nc2cccc3ccccc23)c1 | -391 | 59* | 71* | 26 | -22 | · | -3 | 2 | 1 | 6 | 7
O=c1c2cc(F)ccc2sn1-c1ccc(F)cc1 | 7 | 88* | 93* | 44 | -8 | · | 92* | 93* | 100* | 92* | 86*
COc1ccc(CN2C(=O)C(CC(=O)NC3CC3)CC(C(=O)N(C)C)=C2C)cc1 (centres undefined) | -22 | · | · | · | -3 | · | · | · | · | · | ·
O=C(Nc1cccc(F)c1)Nc1ccc2c(c1)OCO2 | 0 | 85* | 93* | 96* | 14 | · | 84* | 86* | 99* | 86* | 80*
O=C1NC2NC(=O)N(C(Cc3ccccc3)C(=O)O)C2N1 (centres undefined) | 17 | 2 | 60* | 5 | 1 | 8 | -26 | -24 | -11 | -6 | -8
COc1ccc(C(=O)NN/C(C)=C/C(=O)c2ccccc2)cc1 | 11 | 3 | -15 | 8 | 6 | · | · | · | · | · | ·
Cc1ccc(/C=N/NC(=O)CNC(=O)c2cccs2)o1 | 4 | -2 | 7 | 5 | 2 | 9 | · | · | · | · | ·
COc1ccc(Cc2nnc(N/N=C/c3ccc(Br)cc3)[nH]c2=O)cc1OC | 6 | 3 | 7 | 6 | -4 | -7 | · | · | · | · | ·
O=c1[nH]ncc(N/N=C\c2ccc(O)cc2O)c1Cl | -161 | 63* | 69* | 65* | 11 | 17 | 66* | 64* | 87* | 81* | 62*
Nc1nc(Nc2ccccc2F)sc1C(=O)c1ccccc1 | -21 | 59* | 72* | 35 | 12 | · | 74* | 69* | 86* | 44 | 76*
Cc1nc(NC(=O)c2cccc(Cl)c2)sc1C(=O)N1CCCCC1 | -40 | 57* | 72* | 68* | -1 | · | 2 | 30 | 6 | 3 | 10
O=C(N/N=C/c1cc([N+](=O)[O-])ccc1O)c1ccncc1 | -2 | 1 | 23 | 41 | -5 | 13 | · | · | · | · | ·
CC(C)N1C(=O)c2ccccc2NC(=O)C1C(=O)NC1CC1 (centres undefined) | 20 | · | · | · | 2 | · | · | · | · | · | ·
O=C1Nc2ccccc2-n2nnnc2C1N1CCN(c2ccc(C(F)(F)F)cn2)CC1 (centres undefined) | 2 | · | · | · | 1 | · | · | · | · | · | ·
O=C(Nc1cc(S(=O)(=O)N2CCOCC2)ccc1N1CCOCC1)c1ccccc1[N+](=O)[O-] | -5 | 12 | -17 | -3 | -5 | · | · | · | · | · | ·
C=CCN(CC=C)C(=S)Nc1ccc2nsnc2c1 | -211 | 46 | 75* | 26 | 4 | -13 | 4 | 15 | 10 | 11 | 10
CC(C)COc1ccc(-c2nnc(-c3ccncc3)o2)cc1 | -316 | 27 | 66* | 57* | 12 | 14 | 25 | 31 | 41 | 46 | 30
COc1cc(/C=C2/C(=O)N(c3ccc(C(=O)O)cc3)N=C2C)cc(OC)c1O | 24 | 8 | 31 | 47 | 1 | · | · | · | · | · | ·
Cc1ccc(S(=O)(=O)N2CCCCC2)cc1NC(=O)Cn1cnnn1 | 28 | -3 | -5 | 3 | 1 | -6 | · | · | · | · | ·
SMILES | SENP8 block-1 | SENP8 block-2 | SENP6 block | SENP7 inh | C8 TRAIL sens | PPC-1+TRAIL kill | SENP8 conf | SENP6 conf | SENP7 conf | Casp3 SENP sel | Luc interf
COC(=O)c1nn(-c2ccc3c(c2)OCO3)cc1O | -265 | 48 | 72* | 79* | 14 | 19 | 67* | 64* | 90* | 91* | 72*
CC1(C)O[C@@H]2[C@H](O1)[C@@H](COS(=O)(=O)O)O[C@H]2n1c(=S)[nH]c2c(=O)[nH]c(N)nc21 | 12 | -6 | 1 | -7 | -8 | · | · | · | · | · | ·
CCN(CC)c1ccc(NC(=O)COC(=O)/C=C/c2nc3ccccc3s2)cc1 | 4 | 0 | -20 | -1 | -1 | -2 | · | · | · | · | ·
COC(=O)C1=CN(c2ccc(C)cc2)C(N)=C(C#N)C1c1ccccc1F (centres undefined) | -59 | · | · | · | 11 | · | · | · | · | · | ·
CCC(C)N1C(=O)CN(C2CCCCCC2)C(=O)C1c1ccccc1F (centres undefined) | 28 | -15 | 12 | -11 | -18 | 28 | · | · | · | · | ·
COCCNC(=O)c1c(N)n(CCCn2ccnc2)c2nc3ccccc3nc12 | -318 | 28 | 89* | 67* | -12 | 4 | 4 | 9 | 10 | 4 | -2
O=C(COC(=O)CC1CCCC1)Nc1ccccc1[N+](=O)[O-] | 31 | -15 | -11 | 2 | -9 | · | · | · | · | · | ·
Cc1c(C(=O)Nc2ccccn2)oc2ccccc12 | 2 | 57* | 64* | 76* | 13 | 36 | 1 | 55* | 79* | 56* | 56*
COc1ccc(NC(=O)c2ccc(C)cc2)cc1 | 30 | 27 | 63* | 41 | 68* | · | 35 | 31 | 71* | 68* | 14
CN(C)c1ccc(NC(=O)CCN2CCN(c3ccccn3)CC2)cc1 | 6 | -1 | 20 | 8 | 9 | · | · | · | · | · | ·
Cc1ccc(O)c(C(=O)c2cnn(-c3ccccc3)c2)c1 | 20 | 18 | 53* | 40 | 2 | 22 | 4 | 47 | 20 | 32 | 13

High-throughput results from PubChem BioAssay.
